Test results as given in the supplement of paper PMC3334620.
Whole data set: some 33,000 sequences, median “E-score (-0.5 to 0.5)” near -0.021, cut for the highest 2% near 0.32. The full list was thinned out, with the highest values kept by preference.

biological target: T1, Zap1 (UniProt P47043); test: PBM E-score (8-mer binding enrichment) (E-score (-0.5 to 0.5)); higher = stronger / more preferred TF binding; conditions: protein concentration: 200 nM; construct: GST-full length
T1 sequence: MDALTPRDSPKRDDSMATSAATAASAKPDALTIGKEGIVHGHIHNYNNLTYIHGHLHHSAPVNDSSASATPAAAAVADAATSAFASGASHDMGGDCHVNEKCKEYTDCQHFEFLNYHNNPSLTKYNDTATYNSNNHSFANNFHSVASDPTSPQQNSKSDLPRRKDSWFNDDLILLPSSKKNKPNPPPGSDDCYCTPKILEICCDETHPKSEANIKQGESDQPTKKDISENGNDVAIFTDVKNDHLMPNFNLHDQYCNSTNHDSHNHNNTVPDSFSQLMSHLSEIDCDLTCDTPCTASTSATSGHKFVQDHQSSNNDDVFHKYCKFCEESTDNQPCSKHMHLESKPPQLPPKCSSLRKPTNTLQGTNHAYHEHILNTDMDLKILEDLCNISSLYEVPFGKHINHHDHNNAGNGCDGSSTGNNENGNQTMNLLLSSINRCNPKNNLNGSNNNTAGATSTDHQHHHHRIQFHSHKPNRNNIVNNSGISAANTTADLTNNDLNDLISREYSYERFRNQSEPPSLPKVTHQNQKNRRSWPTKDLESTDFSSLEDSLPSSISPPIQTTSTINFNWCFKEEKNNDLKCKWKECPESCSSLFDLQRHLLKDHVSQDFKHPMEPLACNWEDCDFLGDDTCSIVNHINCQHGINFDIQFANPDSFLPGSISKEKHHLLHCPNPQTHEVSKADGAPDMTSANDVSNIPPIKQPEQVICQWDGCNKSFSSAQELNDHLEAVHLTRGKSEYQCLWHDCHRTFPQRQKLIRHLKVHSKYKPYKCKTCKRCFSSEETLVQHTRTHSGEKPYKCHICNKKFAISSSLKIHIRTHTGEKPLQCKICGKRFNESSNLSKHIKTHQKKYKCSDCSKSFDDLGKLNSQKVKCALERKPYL
Description: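 Universal 'all 10-mer' protein binding microarrays (Agilent AMADID 015681) probed with GST-tagged S. cerevisiae TFs (full-length or DBD) made by in vitro transcription/translation (PURExpress), about 100-200 nM. Bound TF was detected with fluorescent anti-GST. Each ungapped 8-mer (which stands for itself and its reverse complement) is scored by the PBM enrichment score (E-score), a modified Wilcoxon-Mann-Whitney statistic from -0.5 to +0.5, computed with the Universal PBM Analysis Suite. Scale: above 0.35 generally sequence-specific binding.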

In order of rising “PBM E-score” value:
1. CAGCAAGC  -0.389
2. CGCTAGCC  -0.373
3. ACCCCCTA  -0.354
4. GATAGCTA  -0.298
5. AGTAGTCA  -0.276
6. GGCACAGA  -0.267
7. ACCTAGGC  -0.26
8. GGTGAACA  -0.231
9. AGGCTGGA  -0.23
10. ATTGGCAG  -0.219
11. AGCCTAAT  -0.212
12. CACGCTAG  -0.21
13. GAAACTCC  -0.206
14. AGATCGCT  -0.204
15. GCATCCAA  -0.203
16. CGTCTCTA  -0.19
17. AACCCCCT  -0.187
18. AGCCTTTC  -0.185
19. CATCCTCC  -0.176
20. GGCTCAAA  -0.176
21. CCACAGCC  -0.17
22. CGAAGCAG  -0.165
23. ATTCTCTG  -0.159
24. CGTTGTGA  -0.151
25. ATATCTCC  -0.149
26. AGGGAGAA  -0.148
27. AGCGTTAG  -0.147
28. CGTATCCA  -0.133
29. CGTTGCGA  -0.126
30. ATGACTCG  -0.115
31. CGTAGACC  -0.109
32. GCGCTATA  -0.105
33. CAGCTGGC  -0.0978
34. ACCCCCTC  -0.0959
35. ATCAACGC  -0.0956
36. AATCGCGG  -0.0922
37. CACCCCTG  -0.0914
38. TAGCCCTA  -0.0869
39. AGAGTTAA  -0.086
40. ACGTTGAG  -0.0801
41. CGCTATCA  -0.078
42. GGACAGCC  -0.0735
43. ACCCCCTG  -0.07
44. CATGCTGG  -0.0654
45. TAAACCGA  -0.0627
46. AGATTTGC  -0.0426
47. CGGATTCC  -0.0353
48. TCGTTAAA  -0.0347
49. ACGTCGCA  -0.0322
50. CATCGACC  -0.0318
51. ATAACAGC  -0.0193
52. TCCCTAAA  -0.0128
53. ATCCTAAG  -0.00974
54. AGAGAGAC  -0.00859
55. ACTCTTGA  -0.00751
56. CCCTGCCA  -0.00313
57. AGGAACAA  0.00761
58. AAACTTCA  0.00932
59. AAACTTAG  0.0118
60. CTGTTAAA  0.0123
61. CAAAGGTG  0.0139
62. GTGGTTGA  0.0163
63. GTAGCACA  0.017
64. CACCAAGA  0.0172
65. ATCCCCTA  0.0194
66. CTGAAGTA  0.0214
67. GCCATATA  0.0242
68. GAAAAGAC  0.0296
69. GAGTGTCA  0.035
70. ACAGATCA  0.0477
71. CCCCTAAA  0.0485
72. ATTGACTC  0.049
73. CGGTTTAA  0.0515
74. CACCAGGA  0.0532
75. ATCCTAAT  0.0542
76. ATGTTAAA  0.0569
77. GCTGCTTA  0.0693
78. GCTAAAAC  0.0736
79. GGGGTTCA  0.0745
80. CGGTATAA  0.0772
81. CCACATCG  0.0835
82. TGTGTTAA  0.0894
83. CAGATACA  0.0912
84. ATCCTTTA  0.092
85. TTCTTCAA  0.0925
86. CACCTTTC  0.0949
87. ACAGAACC  0.0979
88. CACCCCTA  0.0983
89. GACCTTCA  0.0992
90. ACGTTAAA  0.101
91. CGTTGTTA  0.102
92. GCCCTAAC  0.111
93. GGCCTTTA  0.114
94. AGGTATAT  0.115
95. CACCTTTA  0.118
96. ATGGTTCA  0.119
97. CGGTGCTC  0.123
98. GGGGTTTA  0.126
99. AGCCTTTA  0.132
100. CCTGTGAG  0.133
101. ATAGTTGC  0.135
102. CTTGCGAA  0.139
103. AGGTGGTC  0.142
104. AGTTGTAC  0.146
105. TCCTTAAA  0.15
106. CCCCTAAG  0.158
107. GGACCCTA  0.159
108. AGTTGCGA  0.16
109. AGTTGTTA  0.161
110. CAAACCTA  0.166
111. AAACCCTC  0.175
112. ATGGTTTA  0.191
113. AGTTGTGA  0.193
114. CTGTTGCA  0.201
115. AACCTTCC  0.21
116. GTGGTTTA  0.213
117. CAACCCGG  0.213
118. CGGTTGAA  0.221
119. CCCCTAAC  0.232
120. TAGTTAAA  0.234
121. CACCCCTC  0.239
122. GTGATAAC  0.251
123. AGACCCTG  0.253
124. CAACCCTC  0.258
125. GAACCCTA  0.272
126. AAACCCTT  0.272
127. TCGGTTAA  0.274
128. AACCTTGG  0.274
129. GACCCCTA  0.276
130. AACCCCGT  0.277
131. GGTTGTAA  0.278
132. TGACCAAA  0.28
133. AGGGTTTG  0.292
134. AGACCCTA  0.298
135. AACCTTCG  0.305
136. TAACCGTA  0.31
137. AAACCCAA  0.312
138. AGGGTTTA  0.315
139. AGGTATAA  0.317
140. AACCTTTC  0.324
141. CGACCCTA  0.328
142. CGGTTAAA  0.328
143. GGTTGCGA  0.335
144. GGTTGTAC  0.336
145. AAACCCTG  0.337
146. AACCCCTG  0.347
147. AACCCCTC  0.353
148. GGTTGTTA  0.355
149. ATGGTTAA  0.357
150. TGGGTTAA  0.359
151. TACCCCTA  0.366
152. AACCTTCA  0.368
153. GGTTGTGA  0.374
154. AGGTTAAA  0.376
155. AACCTTTG  0.377
156. TGGTTAAA  0.379
157. AACCCCTT  0.38
158. AACCCCTA  0.389
159. AACCTTTA  0.398
160. GACCTTTA  0.401
161. GGGGTTAA  0.403
162. GTGGTTAA  0.406
163. ACCCTAAT  0.407
164. ACCCTAAC  0.414
165. ACCCTAAA  0.416
166. CAACCCTG  0.419
167. AAACCCTA  0.423
168. AGGGTTAG  0.431
169. CAACCCTA  0.442
170. ACCCTAAG  0.457
171. AGGGTTAA  0.461
172. TAACCCTA  0.462
